{"source": "the supplement of paper PMC8728848", "test_in_all_cases": "glycan array binding signal (z-score within array); higher = stronger binding", "settings_in_all_cases": "glycan notation: IUPAC condensed, linker removed", "key": {"[1]": {"molecular_target": "Fuc(a1-2)Gal(b1-3)GalNAc(b1-3)Gal", "method_in_brief": "(§1)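 Glycan array data were curated from 3228 arrays in the Consortium for Functional Glycomics database and kept only where the protein sequence was available. Glycan names were converted to IUPAC-condensed notation, and columns mapping to the same glycan were averaged. The binding signal is a within-array Z-score, averaged across arrays of the same protein sequence at different concentrations or buffers and across linkers. Negative Z-scores can be read as non-binding.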"}, "[2]": {"molecular_target": "Fuc(a1-2)Gal(b1-3)GlcNAc(b1-2)Man(a1-3)[Fuc(a1-2)Gal(b1-3)GlcNAc(b1-2)Man(a1-6)]Man(b1-4)GlcNAc(b1-4)GlcNAc", "method_in_brief": "as §1"}, "[3]": {"molecular_target": "Fuc(a1-2)Gal(b1-4)[Fuc(a1-3)]GlcNAc(b1-3)GalNAc", "method_in_brief": "as §1"}, "[4]": {"molecular_target": "Fuc(a1-2)Gal6S(b1-3)GlcNAc", "method_in_brief": "as §1"}, "[5]": {"molecular_target": "Fuc(a1-2)[Gal(a1-3)]Gal(b1-4)GlcNAc(b1-6)GalNAc", "method_in_brief": "as §1"}, "[6]": {"molecular_target": "Fuc(a1-2)[GalNAc(a1-3)]Gal(b1-3)GlcNAc(b1-2)Man(a1-3)[Fuc(a1-2)[GalNAc(a1-3)]Gal(b1-3)GlcNAc(b1-2)Man(a1-6)]Man(b1-4)GlcNAc(b1-4)GlcNAc", "method_in_brief": "as §1"}, "[7]": {"molecular_target": "Fuc(a1-2)[GalNAc(a1-3)]Gal(b1-3)GlcNAc(b1-3)GalNAc", "method_in_brief": "as §1"}, "[8]": {"molecular_target": "Fuc(a1-2)[GalNAc(a1-3)]Gal(b1-4)Glc", "method_in_brief": "as §1"}, "[9]": {"molecular_target": "Fuc(a1-2)[GalNAc(a1-3)]Gal(b1-4)GlcNAc(b1-3)Gal(b1-4)GlcNAc", "method_in_brief": "as §1"}, "[10]": {"molecular_target": "Fuc(a1-2)[GalNAc(a1-3)]Gal(b1-4)[Fuc(a1-3)]GlcNAc(b1-3)GalNAc", "method_in_brief": "as §1"}, "[11]": {"molecular_target": "Fuc(a1-3)[Gal(b1-4)]GlcNAc(b1-4)Gal(b1-4)[Fuc(a1-3)]GlcNAc", "method_in_brief": "as §1"}, "[12]": {"molecular_target": "Fuc(a1-3)[Gal(b1-4)]GlcNAc(b1-6)GalNAc", "method_in_brief": "as §1"}, "[13]": {"molecular_target": "Fuc(a1-3)[Gal(b1-4)]GlcNAc6S", "method_in_brief": "as §1"}, "Gal(a1-2)Gal": {"molecular_target": "Gal(a1-2)Gal", "method_in_brief": "as §1"}, "[14]": {"molecular_target": "Gal(a1-3)Gal(b1-3)GlcNAc(b1-2)Man(a1-3)[Gal(a1-3)Gal(b1-3)GlcNAc(b1-2)Man(a1-6)]Man(b1-4)GlcNAc(b1-4)GlcNAc", "method_in_brief": "as §1"}, "Gal(a1-3)Gal(b1-4)GlcNAc": {"molecular_target": "Gal(a1-3)Gal(b1-4)GlcNAc", "method_in_brief": "as §1"}, "Gal(b1-3)Gal": {"molecular_target": "Gal(b1-3)Gal", "method_in_brief": "as §1"}, "[15]": {"molecular_target": "Gal(b1-3)GlcNAc(b1-2)Man(a1-3)[GlcNAc(b1-4)][Gal(b1-3)GlcNAc(b1-2)Man(a1-6)]Man(b1-4)GlcNAc(b1-4)GlcNAc", "method_in_brief": "as §1"}, "[16]": {"molecular_target": "Gal(b1-3)[GlcNAc(b1-6)]GalNAc", "method_in_brief": "as §1"}, "[17]": {"molecular_target": "Gal(b1-4)GlcNAc(b1-3)Gal(b1-4)GlcNAc", "method_in_brief": "as §1"}, "[18]": {"molecular_target": "Gal(b1-4)GlcNAc(b1-3)GalNAc", "method_in_brief": "as §1"}, "Gal6S(b1-4)Glc": {"molecular_target": "Gal6S(b1-4)Glc", "method_in_brief": "as §1"}, "[19]": {"molecular_target": "GalNAc(a1-3)GalNAc(b1-3)Gal(a1-4)Gal(b1-4)Glc", "method_in_brief": "as §1"}, "[20]": {"molecular_target": "GalNAc(b1-3)Gal(a1-4)Gal(b1-4)GlcNAc(b1-3)Gal(b1-4)Glc", "method_in_brief": "as §1"}, "GalNAc6S(b1-4)GlcNAc": {"molecular_target": "GalNAc6S(b1-4)GlcNAc", "method_in_brief": "as §1"}, "[21]": {"molecular_target": "GlcNAc(a1-4)Gal(b1-4)GalNAc", "method_in_brief": "as §1"}, "[22]": {"molecular_target": "GlcNAc(a1-4)Gal(b1-4)GlcNAc(b1-3)Gal(b1-4)[Fuc(a1-3)]GlcNAc(b1-3)Gal(b1-4)[Fuc(a1-3)]GlcNAc", "method_in_brief": "as §1"}, "[23]": {"molecular_target": "GlcNAc(b1-3)Gal(b1-4)GlcNAc", "method_in_brief": "as §1"}, "[24]": {"molecular_target": "GlcNAc(b1-3)Gal(b1-4)GlcNAc(b1-3)Gal(b1-4)GlcNAc", "method_in_brief": "as §1"}, "GlcNAc(b1-6)GalNAc": {"molecular_target": "GlcNAc(b1-6)GalNAc", "method_in_brief": "as §1"}, "Kdn(a2-3)Gal(b1-4)Glc": {"molecular_target": "Kdn(a2-3)Gal(b1-4)Glc", "method_in_brief": "as §1"}, "[25]": {"molecular_target": "Kdn(a2-3)Gal(b1-4)[Fuc(a1-3)]GlcNAc", "method_in_brief": "as §1"}, "Man(a1-3)[Man(a1-6)]Man": {"molecular_target": "Man(a1-3)[Man(a1-6)]Man", "method_in_brief": "as §1"}, "[26]": {"molecular_target": "Neu5Ac(a2-3)Gal(b1-3)GlcNAc(b1-3)GalNAc", "method_in_brief": "as §1"}, "[27]": {"molecular_target": "Neu5Ac(a2-3)Gal(b1-4)[Fuc(a1-3)]GlcNAc(b1-3)Gal(b1-4)[Fuc(a1-3)]GlcNAc(b1-3)Gal(b1-4)[Fuc(a1-3)]GlcNAc", "method_in_brief": "as §1"}, "[28]": {"molecular_target": "Neu5Ac(a2-3)Gal(b1-4)[Fuc(a1-3)]GlcNAc(b1-3)GalNAc", "method_in_brief": "as §1"}, "[29]": {"molecular_target": "Neu5Ac(a2-3)Gal6S(b1-4)[Fuc(a1-3)]GlcNAc", "method_in_brief": "as §1"}, "Neu5Ac(a2-6)Gal(b1-4)Glc": {"molecular_target": "Neu5Ac(a2-6)Gal(b1-4)Glc", "method_in_brief": "as §1"}, "[30]": {"molecular_target": "Neu5Ac(a2-6)Gal(b1-4)GlcNAc(b1-2)Man(a1-6)[Gal(b1-4)GlcNAc(b1-2)Man(a1-3)]Man(b1-4)GlcNAc(b1-4)GlcNAc", "method_in_brief": "as §1"}, "[31]": {"molecular_target": "Neu5Ac(a2-6)Gal(b1-4)GlcNAc(b1-2)Man(a1-6)[Man(a1-3)]Man(b1-4)GlcNAc(b1-4)GlcNAc", "method_in_brief": "as §1"}, "[32]": {"molecular_target": "Neu5Ac(a2-8)Neu5Ac(a2-3)[Gal(b1-3)GalNAc(b1-4)]Gal(b1-4)Glc", "method_in_brief": "as §1"}, "[33]": {"molecular_target": "Neu5Ac(a2-8)Neu5Ac(a2-8)Neu5Ac(a2-8)Neu5Ac(a2-3)[GalNAc(b1-4)]Gal(b1-4)Glc", "method_in_brief": "as §1"}, "[34]": {"molecular_target": "Neu5Ac9Ac(a2-3)Gal(b1-3)GlcNAc", "method_in_brief": "as §1"}}, "note": "This is one part of a sample in which the strongest signals are shown more often than they occur.", "data": [{"binder": "PitA (Streptococcus oralis), G3F8D8 (protein) MNIRFDFKKVQIIARRLVTLLAILFLCAPISLLNADSTTEPQTTLHKTITPISGQDDKYELSLDITSKLGTETQTDPLDVVLVADLSGSMQNQDVQSFDGRTISRIDALKNTLRGTNGRKGLIDTILSNSNNRLSMVGFGGKIDNKKVDQYWDGNKWRLFRPYWPYERMTKYYDGVSPWDDANTILGWSNNARAAKTAVYNMSIAGGNSIGTESGIGTGTNIGAGLTLANQLMGSARSNAKKVVILLSDGFANMVYDANGYTIYNYNNEDPNIETAPQWFWDRLNNNLNSLSYSLAPTLDGFYSIKFRYSNNVDSITSLQYYMRQHNASIPNEIFSANDEDQLRDSFKDITDKILPLGIHHVSIKDVLSKYVQLLPNGSSEFRVVKEKDGSSEILIENQVTFDTKTTSEGLVEVTAKFSPNYSLEDGARYVLKFTVTSSQEALDAIAGDKKLEAGDAEGSDVNKLYSNKGASVTYSYGIGNSQTKTKEYSDNPTFKPSDPLTVPVEVEWQGVTGARTVITADQPSNVELKLVQKNKNGGSDNQDYRKTNVNVSKNVSNETRNFEKVAKGYQYDLIAPDVPAFTKEIKNVGTESKPSFKVIYKQLPSLTIKKVLEAENNLNKEFRIKVKLTSPDSKPLNGTFGEITVVNGEAEIRVEKRKRWEGILSYLPRGTHYKVEEEAASTNGYHVTYENQEGDLNKDETSIVTNHKLPSLSVTKKVTGVFANLLKSFKITINIRDAQNSPLNGTYTATVNNKRTPLQFTNGRASIDLNKDQTIKIYGLPLDSHYTVEEESNSSRGYQVSYENQEGKLDGDKSATVTNNKNSVPETGVDFLSSTLMLGIILPLGGIFFTILLGYLVVHRRK", "values": [{"measurement": "glycan array binding signal (z-score)", "setting": "[1]", "value": 10.3}, {"measurement": "glycan array binding signal (z-score)", "setting": "[2]", "value": 0.06}, {"measurement": "glycan array binding signal (z-score)", "setting": "[3]", "value": 7.27}, {"measurement": "glycan array binding signal (z-score)", "setting": "[4]", "value": -0.656}, {"measurement": "glycan array binding signal (z-score)", "setting": "[5]", "value": 0.131}, {"measurement": "glycan array binding signal (z-score)", "setting": "[6]", "value": -0.473}, {"measurement": "glycan array binding signal (z-score)", "setting": "[7]", "value": 4.75}, {"measurement": "glycan array binding signal (z-score)", "setting": "[8]", "value": -0.125}, {"measurement": "glycan array binding signal (z-score)", "setting": "[9]", "value": -0.715}, {"measurement": "glycan array binding signal (z-score)", "setting": "[10]", "value": 5.3}, {"measurement": "glycan array binding signal (z-score)", "setting": "[11]", "value": 0.05}, {"measurement": "glycan array binding signal (z-score)", "setting": "[12]", "value": 4.67}, {"measurement": "glycan array binding signal (z-score)", "setting": "[13]", "value": 0.782}, {"measurement": "glycan array binding signal (z-score)", "setting": "Gal(a1-2)Gal", "value": -0.212}, {"measurement": "glycan array binding signal (z-score)", "setting": "[14]", "value": 3.83}, {"measurement": "glycan array binding signal (z-score)", "setting": "Gal(a1-3)Gal(b1-4)GlcNAc", "value": -0.128}, {"measurement": "glycan array binding signal (z-score)", "setting": "Gal(b1-3)Gal", "value": -0.7}, {"measurement": "glycan array binding signal (z-score)", "setting": "[15]", "value": 1.74}, {"measurement": "glycan array binding signal (z-score)", "setting": "[16]", "value": -0.437}, {"measurement": "glycan array binding signal (z-score)", "setting": "[17]", "value": -0.586}, {"measurement": "glycan array binding signal (z-score)", "setting": "[18]", "value": -0.575}, {"measurement": "glycan array binding signal (z-score)", "setting": "Gal6S(b1-4)Glc", "value": -0.151}, {"measurement": "glycan array binding signal (z-score)", "setting": "[19]", "value": -0.395}, {"measurement": "glycan array binding signal (z-score)", "setting": "[20]", "value": 0.654}, {"measurement": "glycan array binding signal (z-score)", "setting": "GalNAc6S(b1-4)GlcNAc", "value": 0.019}, {"measurement": "glycan array binding signal (z-score)", "setting": "[21]", "value": 5.14}, {"measurement": "glycan array binding signal (z-score)", "setting": "[22]", "value": 3.75}, {"measurement": "glycan array binding signal (z-score)", "setting": "[23]", "value": -0.199}, {"measurement": "glycan array binding signal (z-score)", "setting": "[24]", "value": -0.259}, {"measurement": "glycan array binding signal (z-score)", "setting": "GlcNAc(b1-6)GalNAc", "value": 0.138}, {"measurement": "glycan array binding signal (z-score)", "setting": "Kdn(a2-3)Gal(b1-4)Glc", "value": -0.512}, {"measurement": "glycan array binding signal (z-score)", "setting": "[25]", "value": 1.05}, {"measurement": "glycan array binding signal (z-score)", "setting": "Man(a1-3)[Man(a1-6)]Man", "value": -0.627}, {"measurement": "glycan array binding signal (z-score)", "setting": "[26]", "value": -0.148}, {"measurement": "glycan array binding signal (z-score)", "setting": "[27]", "value": 0.263}, {"measurement": "glycan array binding signal (z-score)", "setting": "[28]", "value": 3.68}, {"measurement": "glycan array binding signal (z-score)", "setting": "[29]", "value": -0.322}, {"measurement": "glycan array binding signal (z-score)", "setting": "Neu5Ac(a2-6)Gal(b1-4)Glc", "value": -0.522}, {"measurement": "glycan array binding signal (z-score)", "setting": "[30]", "value": -0.302}, {"measurement": "glycan array binding signal (z-score)", "setting": "[31]", "value": 0.537}, {"measurement": "glycan array binding signal (z-score)", "setting": "[32]", "value": -0.463}, {"measurement": "glycan array binding signal (z-score)", "setting": "[33]", "value": 0.179}, {"measurement": "glycan array binding signal (z-score)", "setting": "[34]", "value": -0.641}]}]}
